SMILES strings stand for the structures. Compounds without any hit were thinned out: in the full panel of roughly 83,000, 20% have a hit.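 The test compound was applied at a single concentration to cells in 96-well plates for 48 hours, and percent growth was recorded.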 Values without a mark were called inactive. Calls of active or inactive are those of the source. How the source made its calls: active means growth percent below 10; inactive means the rest.

Among the test systems are HT29 colon; SNB-75 CNS; SNB-19 CNS; U251 CNS; SK-MEL-5 melanoma; UACC-62 melanoma; LOX IMVI melanoma; SK-MEL-28 melanoma; SK-MEL-2 melanoma.
What all share (assay): NCI-60 one-dose screen, 48 h (100 = growth as untreated, 0 = no growth, -100 = all killed)
What all share (conditions): 10 µM unless noted

For `CN(C)c1ccc(/C=C(\C#N)c2nc3ccccc3c(=O)[nH]2)cc1`, the growth in the test on HT29 colon was 87.6%; with SNB-75 CNS, 113%; in the test with SNB-19 CNS, 94.7%; with U251 CNS, 77.4%; in the test on SK-MEL-5 melanoma, 89.3%; in the test with UACC-62 melanoma it was 94.8%. For the same compound, the growth in the test with LOX IMVI melanoma is 83.8%; in the test with SK-MEL-28 melanoma it was 110%; in the test with SK-MEL-2 melanoma, 36.5%.

With `CCOC(=O)/C=C(/C)Sc1cc(O)c2ccccc2c1O`, the growth in the test on HT29 colon is 79.7%; in the test with SNB-75 CNS, -83% (active); with SNB-19 CNS it was -14.7% (active); with U251 CNS, 20%; in the test with SK-MEL-5 melanoma, -99.1% (active); in the test on UACC-62 melanoma, 36.3%. The results for the growth in the test on LOX IMVI melanoma, in the test on SK-MEL-28 melanoma and in the test with SK-MEL-2 melanoma were -36.1% (active), -53.9% (active) and 27.8%, respectively.

Consider `CCCc1cc(=O)n2c(C(=O)Nc3ccccc3OC)c(C(=O)Nc3ccc(F)cc3)sc2n1`, for which the growth in the test on HT29 colon is 38.2% [30 µM]; in the test with SNB-75 CNS it was 12.8% [30 µM]; in the test with SNB-19 CNS, 26.7% [30 µM]; with U251 CNS, 14.7% [30 µM]; with SK-MEL-5 melanoma, 45.4% [30 µM]; with UACC-62 melanoma it was 66.6% [30 µM]. For the same compound, the growth was 44.5% [30 µM] with LOX IMVI melanoma, 68.5% [30 µM] in the test on SK-MEL-28 melanoma and 91.6% [30 µM] in the test on SK-MEL-2 melanoma.

For `N#Cc1ccc(NC(=O)Nc2ccc(Oc3ccc(NC(=O)Nc4ccc(C#N)cc4)cc3)cc2)cc1`, the growth with HT29 colon is 37.4%; with SNB-75 CNS, 70.1%; in the test with SNB-19 CNS, 30.7%; in the test with U251 CNS it was 27.7%; with SK-MEL-5 melanoma, 31.2%; in the test on UACC-62 melanoma it was 11.2%. The growth in the test with LOX IMVI melanoma was 35.4%; in the test on SK-MEL-28 melanoma, 51%; with SK-MEL-2 melanoma, -19.6% (active).

Consider `COc1ccccc1[C@H]1c2[nH]c3ccccc3c2C[C@H]2C(=O)N(CCCCCCC(=O)NO)CC(=O)N12`, for which the growth in the test on HT29 colon was 23.4%; with SNB-75 CNS, -6.11% (active); in the test with SNB-19 CNS, 67.3%; in the test with U251 CNS it was 46.6%; in the test on SK-MEL-5 melanoma, 26.6%; with UACC-62 melanoma it was 23.7%. In addition, the values for the growth with LOX IMVI melanoma, with SK-MEL-28 melanoma and in the test on SK-MEL-2 melanoma were 32.7%, 18.6% and 59.5%, respectively.

Take `COc1ccc(Nc2ccnc(NCCCNc3ccnc4cc(Cl)ccc34)n2)cc1`: the growth in the test with HT29 colon is -56.6% (active); with SNB-75 CNS, -75.5% (active); with SNB-19 CNS, 7.11% (active); with U251 CNS, -84.3% (active); in the test with SK-MEL-5 melanoma it was -98% (active); in the test with UACC-62 melanoma, -91.2% (active). For the same compound, the growth in the test on LOX IMVI melanoma is -80.4% (active); in the test on SK-MEL-28 melanoma, -93.6% (active); in the test on SK-MEL-2 melanoma, -86.4% (active).

On to `O=C(CSc1nnc(Nc2ccccc2)s1)NCCc1ccc(F)cc1`, for which the growth in the test on HT29 colon was 105%; in the test with SNB-75 CNS it was 119%; with SNB-19 CNS, 100%; with U251 CNS, 105%; in the test with SK-MEL-5 melanoma it was 97.2%; with UACC-62 melanoma, 90%. Moreover, the growth with LOX IMVI melanoma is 99.8%; in the test on SK-MEL-28 melanoma, 134%; in the test with SK-MEL-2 melanoma it was 66.2%.

In the case of `CN(C)CCCN1c2nc3ccccc3cc2Sc2cc3ccccc3nc21`, the growth in the test on HT29 colon is -88.6% (active); in the test on SNB-75 CNS it was 9.61% (active); in the test on SNB-19 CNS it was -56.1% (active); in the test on U251 CNS it was -84% (active); in the test with SK-MEL-5 melanoma, -75.9% (active); with UACC-62 melanoma, -91.3% (active). The growth in the test with LOX IMVI melanoma was -100% (active); in the test on SK-MEL-28 melanoma it was -92.9% (active); in the test on SK-MEL-2 melanoma, 13%.

In the case of `Cc1cc(NC(=O)Nc2cccc3ccccc23)no1`, the growth in the test with HT29 colon was 108%; with SNB-75 CNS it was 91.4%; with SNB-19 CNS it was 105%; in the test with U251 CNS, 93.6%; in the test with SK-MEL-5 melanoma, 99%; in the test with UACC-62 melanoma, 90.6%. Besides, the growth in the test on LOX IMVI melanoma was 95.9%; with SK-MEL-28 melanoma, 116%; in the test on SK-MEL-2 melanoma, 101%.

In the case of `O=C(Oc1ccc[nH]c1=O)c1cccc(Cl)c1`, the growth in the test on HT29 colon was 97.4%; in the test with SNB-75 CNS, 53.2%; in the test with SNB-19 CNS it was 85.8%; with U251 CNS, 92.7%; with SK-MEL-5 melanoma it was 99.8%; in the test with UACC-62 melanoma, 95.3%. For the same compound, the growth with LOX IMVI melanoma was 90.8%; in the test on SK-MEL-28 melanoma, 127%; in the test on SK-MEL-2 melanoma it was 108%.

With `O=C(Nc1ccc(Cl)cc1)c1cc2c(cc1O)[nH]c1ccccc12`, the growth in the test with HT29 colon was 1.2% (active); in the test on SNB-75 CNS it was 38.3%; with SNB-19 CNS, 36.9%; with U251 CNS, 22.1%; in the test on SK-MEL-5 melanoma, 0.256% (active); in the test on UACC-62 melanoma, 10.2%. The results for the growth in the test on LOX IMVI melanoma, in the test on SK-MEL-28 melanoma and in the test with SK-MEL-2 melanoma were 30.4%, 38.6% and 22.3%, respectively.

As for `CCOC(=O)C(Cc1ccccc1)(C(=O)OCC)C(Br)C(=O)c1ccccc1` (configuration not stated), the growth in the test on HT29 colon is 69.7%; in the test on SNB-75 CNS, 73.5%; in the test with SNB-19 CNS, 97.5%; with U251 CNS it was 88.1%; with SK-MEL-5 melanoma it was 87.2%; in the test with LOX IMVI melanoma it was 70.4%. The growth was 91% in the test on SK-MEL-28 melanoma and 83.5% in the test with SK-MEL-2 melanoma.

Turning to `Cc1c(NCc2nnc3n(Cc4ccccc4)c(=O)c4c5c(sc4n23)CCCC5)c(=O)n(-c2ccccc2)n1C`, the growth in the test with HT29 colon is 77.2%; in the test with SNB-75 CNS, 98%; with SNB-19 CNS, 79.9%; in the test with U251 CNS, 97.6%; in the test on SK-MEL-5 melanoma it was 81%; in the test on LOX IMVI melanoma, 91.6%. Further, the results for the growth with SK-MEL-28 melanoma and in the test on SK-MEL-2 melanoma were 103% and 97.1%, respectively.

As to `COc1cc2c(cc1OCCCCCn1c(-c3ccc(OCc4ccccc4)cc3)nc3cc(N4CCOCC4)ccc31)N=C[C@@H]1CCCN1C2=O`, the growth in the test on HT29 colon was -13.7% (active); in the test on SNB-75 CNS it was 12.1%; in the test with SNB-19 CNS, 34.7%; in the test with U251 CNS it was -24.4% (active); in the test on SK-MEL-5 melanoma it was -66.7% (active); with LOX IMVI melanoma, -29.7% (active). The growth with SK-MEL-28 melanoma was -19% (active); in the test on SK-MEL-2 melanoma, -40% (active).

As to `[O-]/[N+](=C\C=C\c1ccccc1)c1ccccc1`, the growth with HT29 colon is 102%; in the test on SNB-75 CNS, 91.8%; in the test with SNB-19 CNS, 96.8%; in the test with U251 CNS it was 98.8%; in the test with SK-MEL-5 melanoma, 102%; in the test on UACC-62 melanoma, 93.8%. Also, the results for the growth in the test on LOX IMVI melanoma, in the test with SK-MEL-28 melanoma and in the test with SK-MEL-2 melanoma were 96.8%, 110% and 100%, respectively.
